Calls of active or inactive are those of the source.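 The calls were made as follows, unless noted: active = compounds that lower viability of the colon cancer cells in the luminescence readout, with no numeric limit stated; inactive = the rest.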
Assays:
[1] = stimulators of nuclear beta-catenin in C2C12, primary screen, imaging, WNT3A-conditioned medium, mouse C2C12, NPC library (AID 1117326; in the data active = nuclear beta-catenin stimulation mostly above about 4.2%, no sharp cut-off; inactive = mostly below about 10%; also: reference of the scale not given here); conditions: stronger effect = higher value
[2] = stimulators of insulin release from INS-1E, primary screen, cell-based, 5 mM glucose, NPC library (AID 1117329;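 active = compound raises insulin release from rat beta cells at 5 mM glucose, no numeric limit stated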; also: reference of the scale not given here); conditions: rat INS-1E insulin secretion, at 10 µM, stronger effect = higher value
[3] = growth inhibition of GSK3B-pretreated HCT116 cells – cell-based, CellTiter-Glo, 0.2 to 20 µM (AID 1117336;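 active = compounds lowering colon cancer cell viability after pretreatment blocking the GSK3B kinase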); conditions: HCT116 viability after GSK3B inhibitor, at 20 µM, stronger effect = higher value
[4] = inhibition of endothelial tube formation, primary screen, imaging, VEGF stimulated, CD31 staining, tube area, NPC library (AID 1117340;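 active = compound that reduces growth-factor-driven endothelial tube area in a mixed cell culture, no cutoff stated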); conditions: VEGF-stimulated ADSC/ECFC co-culture, at 10 µM, stronger effect = higher value
[5] = glucagon-like peptide 1 release enhancers, primary assay, NCI-H716 cell line, NPC library (AID 1117341;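 active = compound raises GLP1 secretion from the human gut endocrine cells, with no numeric limit stated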; also: reference of the scale not given here); conditions: NCI-H716 cells, at 10 µM, stronger effect = higher value
[6] = HCT116 colon cancer cell growth inhibition, primary screen, CellTiter-Glo luminescence, NPC library (AID 1117342;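 active = compounds that lower survival of HCT116 colon cancer cells in the luminescence readout, no numeric limit stated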); conditions: at 20 µM (top of the series)
[7] = CellTiter-Glo luminescent readout of SW480 viability loss, NPC library primary (AID 1117343); conditions: CellTiter-Glo luminescence; at 20 µM (top of the series)
[8] = decreased DLD-1 cellular survival, CellTiter-Glo luminescent readout, NPC compound collection, primary HTS (AID 1117346;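 active = compounds that lower survival of DLD-1 colon cancer cells in the luminescence readout, no cutoff given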); conditions: DLD-1 viability, CellTiter-Glo luminescence; at 20 µM (top of the series)

SMILES | nuclear beta-catenin stimulation ([1]; at 10 µM) | nuclear beta-catenin stimulation ([1]; stimulation, at 2 µM) [%] | insulin secretion stimulation [2] | viability decrease [3] | tube area decrease [4] | GLP1 secretion stimulation [5] | inhibition of viability [6] | viability decrease (inhibition) [7] | viability decrease (inhibition) [8]
CCCCCCCC/C=C\CCCCCCCCN | -3.5% (inactive) | 2.6 | -0.6% (inactive) | 18.7% (inactive) | 90% (active) | 24.7% (active) | 33.8% (inactive) | 147% (active) | 106% (active)
Nc1ccc(S(=O)(=O)NCc2ccccc2)cc1 | 0.8% (inactive) | 1.8 | -2.5% (inactive) | -8.1% (inactive) | -5.2% (inactive) | 0.6% (inactive) | -18.3% (inactive) | 37.6% (inactive) | 10.1% (inactive)
CNC(=O)c1cnn(-c2nc(N)c3ncn([C@@H]4O[C@H](CO)[C@@H](O)[C@H]4O)c3n2)c1 | 2.6% (inactive) | 4.8 | -0.3% (inactive) | 3.8% (inactive) | 20.4% (inactive) | 4.6% (inactive) | 1% (inactive) | 6.8% (inactive) | -13.2% (inactive)
CCN(CC)CCOc1ccccc1C(=O)CCc1ccccc1 | -0.8% (inactive) | -1.7 | 70% (active) | 14.5% (inactive) | 0.9% (inactive) | 5.2% (inactive) | 61.9% (active) | 50.7% (active) | 23.2% (inactive)
O=C(CCCCCCCCC#CI)Oc1ccccc1 | 3% (inactive) | 0.2 | -1.7% (inactive) | 56% (active) | 13% (inactive) | 0.3% (inactive) | -7.3% (inactive) | 68.3% (active) | 63.9% (active)
CCCCCCCCCCCCCCCC[N+](C)(C)Cc1ccccc1 | 38.6% (inactive) | 0.7 | 1% (inactive) | 99.3% (active) | 109% (active) | -4.3% (inactive) | 99.2% (active) | 101% (active) | 102% (active)
CC(C)(C)NCC(O)COc1ccccc1OCC1CCCO1 (stereo not drawn) | -0.3% (inactive) | 2.1 | 5.4% (inactive) | -18.7% (inactive) | 34.3% (inactive) | -2.1% (inactive) | -6.3% (inactive) | 30% (inactive) | -6.9% (inactive)
COc1ccc(CCC(C)=O)cc1 | 0.1% (inactive) | 2.7 | 0.3% (inactive) | -3.4% (inactive) | -21% (inactive) | -3.2% (inactive) | -0.8% (inactive) | -0.7% (inactive) | -19.4% (inactive)
NC(=S)N=Nc1ccc(NN=C(N)N)cc1 | 1.9% (inactive) | 0.5 | 6.7% (inactive) | -24.6% (inactive) | 15.7% (inactive) | -3.7% (inactive) | 4.5% (inactive) | 25% (inactive) | 72.1% (active)
O=C(OCC(O)CO)c1ccccc1Nc1ccnc2c(C(F)(F)F)cccc12 (stereo not drawn) | 1% (inactive) | 0.5 | -0.3% (inactive) | -37% (inactive) | -5.3% (inactive) | 4.1% (inactive) | 12% (inactive) | 30.4% (inactive) | -17.2% (inactive)
CC(=O)CC/C=C(\C)CC/C=C(\C)CC/C=C(\C)CCC=C(C)C | 2.6% (inactive) | 1.2 | -2.1% (inactive) | -2.15% (inactive) | 19.6% (inactive) | -1.7% (inactive) | -35.4% (inactive) | 34.2% (active) | 0.15% (inactive)
CCCCCCCCCCCCCCCCCCO | 0.4% (inactive) | -0.4 | -1.7% (inactive) | -15.2% (inactive) | -3.6% (inactive) | 1.9% (inactive) | -11.1% (inactive) | 0.9% (inactive) | -5.65% (inactive)
NC[C@H]1O[C@H](O[C@H]2[C@H](O[C@@H]3O[C@H](CO)[C@@H](O)[C@H]3O)C(O)[C@H](N)C[C@@H]2N)[C@H](N)[C@@H](O)[C@@H]1O (stereo partly drawn) | 0.5% (inactive) | 2.2 | 1.4% (inactive) | -14.9% (inactive) | -12.5% (inactive) | 0.7% (inactive) | 2.3% (inactive) | 0.4% (inactive) | -14.4% (inactive)
O=C(O)/C=C\C(=O)O | 1.1% (inactive) | 1.9 | 2.7% (inactive) | -27.8% (inactive) | -3.6% (inactive) | -3.8% (inactive) | 4.1% (inactive) | 33.2% (inactive) | -11% (inactive)
COc1cc(C(=O)OC(COCCC(C)C)CN2CCOCC2)cc(OC)c1OC (stereo not drawn) | 0.4% (inactive) | 2.6 | 1.9% (inactive) | -9.2% (inactive) | 0.7% (inactive) | 13.1% (inactive) | 18.4% (inactive) | 39.2% (inactive) | 2.2% (inactive)
O=C(O)CCC(=O)C(=O)O | -1.7% (inactive) | -0.1 | -2.2% (inactive) | 0.1% (inactive) | -17.8% (inactive) | -1.6% (inactive) | -1.4% (inactive) | 2.9% (inactive) | -7.5% (inactive)

SMILES | nuclear beta-catenin stimulation ([1]; at 10 µM) | nuclear beta-catenin stimulation ([1]; stimulation, at 2 µM) [%] | insulin secretion stimulation [2] | viability decrease [3] | tube area decrease [4] | GLP1 secretion stimulation [5] | inhibition of viability [6] | viability decrease (inhibition) [7] | viability decrease (inhibition) [8]
CN(C)CCCOC1(Cc2ccccc2)CCCCCC1 | 6% (inactive) | 5.8 | 4.2% (inactive) | -55.2% (inactive) | 17.7% (inactive) | 6.8% (inactive) | 7.6% (inactive) | 33.2% (inactive) | -33.1% (inactive)
c1ccc(CNCCNCc2ccccc2)cc1 | 4% (inactive) | 4.4 | 3.4% (inactive) | -31.8% (inactive) | -24% (inactive) | 2.1% (inactive) | -6.83% (inactive) | 20% (inactive) | -22.2% (inactive)
CCCCCCCCCCCCOS(=O)(=O)O | 2.3% (inactive) | 1.9 | 0.9% (inactive) | -7.5% (inactive) | 4.9% (inactive) | 15.2% (inactive) | -7.97% (inactive) | -57.7% (inactive) | -12.9% (inactive)
C/C(=N\O)c1ccc(OCC(=O)N2CCCCC2)cc1 | 0.1% (inactive) | -1.1 | 3.05% (inactive) | 17.3% (inactive) | -6.2% (inactive) | 0.1% (inactive) | 13.8% (inactive) | -2.5% (inactive) | -0.4% (inactive)
O=C(c1cc(O)c(O)c(O)c1)c1ccc(O)c(O)c1O | 1% (inactive) | 17.1 | 6.1% (inactive) | 98.2% (active) | 8.9% (inactive) | 4.8% (inactive) | 69.7% (active) | 103% (active) | 58.6% (active)
COc1ccc(C=CC(=O)O)cc1 | -1.4% (inactive) | 0 | 1% (inactive) | -39% (inactive) | 4.7% (inactive) | -4.2% (inactive) | 2.2% (inactive) | -6.4% (inactive) | -5.9% (inactive)
O=C(Nc1ccc(Oc2ccc(Cl)cc2)c(Cl)c1)c1cc(I)cc(I)c1O | 6.2% (inactive) | 1.3 | 0.2% (inactive) | 122% (active) | 109% (active) | 29.8% (active) | 128% (active) | 161% (active) | 102% (active)
CCC(Cc1c(I)cc(I)c(O)c1I)C(=O)O (stereo not drawn) | 0.6% (inactive) | 0.3 | -0.2% (inactive) | 7.1% (inactive) | -23.3% (inactive) | -3.4% (inactive) | -22.9% (inactive) | 11.5% (inactive) | 1.1% (inactive)
N[C@H]1CN(c2c(F)cc3c(=O)c(C(=O)O)cn(C4C[C@@H]4F)c3c2Cl)CC12CC2 (stereo partly drawn) | 0.1% (inactive) | 1.9 | 0.95% (inactive) | 40.5% (inactive) | -10.7% (inactive) | -1.5% (inactive) | 34.3% (inactive) | 54.7% (active) | -9.6% (inactive)
CCCCN(CCN(CCCC)C(=O)N1CCOCC1)C(=O)N1CCOCC1 | 1.4% (inactive) | 1 | 1.1% (inactive) | -64.8% (inactive) | 17.8% (inactive) | 0.9% (inactive) | 25.7% (inactive) | 2.8% (inactive) | 24.1% (inactive)
O=S(=O)(O)c1ccc2nc(-c3ccccc3)[nH]c2c1 | 0.1% (inactive) | 0.5 | -0.6% (inactive) | 5.35% (inactive) | -26.3% (inactive) | 1.9% (inactive) | 6.9% (inactive) | 10.6% (inactive) | -0.25% (inactive)
O=C(O)CCC(=O)O | 0% (inactive) | 0.2 | -1% (inactive) | -5.25% (inactive) | -24.1% (inactive) | 1.6% (inactive) | -15.8% (inactive) | 10% (inactive) | -6.5% (inactive)
O=C(OCC1(COC(=O)c2cccnc2)CCCC(COC(=O)c2cccnc2)(COC(=O)c2cccnc2)C1O)c1cccnc1 | -1.3% (inactive) | -0.2 | 7.7% (inactive) | -3.6% (inactive) | -7.3% (inactive) | -3.3% (inactive) | 9.9% (inactive) | -3.1% (inactive) | -3.1% (inactive)
Cn1c(O)c(N=NC(N)=S)c2ccccc21 | 2.5% (inactive) | 3.1 | 2% (inactive) | 13.8% (inactive) | 28.1% (inactive) | -3.5% (inactive) | 39.9% (inactive) | 30.4% (inactive) | 12.2% (inactive)
O=C(O)c1ccccc1NCCc1ccccc1 | 1.2% (inactive) | 2.5 | 0.15% (inactive) | 42.9% (inactive) | 22.2% (inactive) | 1.4% (inactive) | 26.7% (inactive) | 50.6% (active) | -1.8% (inactive)
C[C@@H]1CCC[C@H](C)N1CCCC(O)(c1ccccc1)c1ccccn1 (stereo partly drawn) | 1% (inactive) | 0 | 2.6% (inactive) | -50.8% (inactive) | 12.8% (inactive) | 1.3% (inactive) | -3.7% (inactive) | 14.7% (inactive) | -14.8% (inactive)

Source: PubChem BioAssay
